Experimental data published in PubChem BioAssay AID2533 (National Center for Advancing Translational Sciences (NCATS), 2010).
Records with an inconclusive call do not appear. A number with no mark means an inactive call. The source made the active and inactive calls. Calls come from the whole dose curve; as a rule, active = well fitted activation curve with a large enough effect; inconclusive = small, poorly fitted or top-dose-only effect; inactive = flat fitted curve, though single readings scatter.

The compounds below were run against Pyruvate kinase PKM (Homo sapiens) (UniProt P14618) (assay: Confirmation Concentration-Response Assay for Activators of Human Muscle isoform 2 Pyruvate Kinase: for Probe SAR). Conditions: purified PKM2, ATP generation, Kinase-Glo luminescence; series mostly up to 57.5 µM; activity change, positive = activation: at the top concentration.
Source text: NIH Chemical Genomics Center [NCGC]
Matthew G. Vander Heiden, M.D., Ph.D. [Harvard Medical School, 77 Avenue Louis Pasteur, Boston, MA 02115]
Human pyruvate kinase muscle 2 (hPK-M2) enzyme was supplied as a highly purified (>95% pure) preparation from Harvard Medical School and assayed for its ability to generate ATP from ADP using phosphoenolpyruvate (PEP) as a substrate. ATP generation was detected in a coupled reaction by luciferase-mediated luminescence, an ATP-dependent process. […] The enzyme was assayed at an intermediate level of activity to screen for both inhibitors and activators.
NCGC Assay Protocol Summary:
Three uL of substrate mix (at r.t.) in assay buffer (50 mM Imidazole pH7.2, 50 mM KCl, 7 mM MgCl2, 0.01% Tween 20, 0.05% BSA) was dispensed into white solid bottom 1,536 well microtiter plates so that the final concentrations of substrates in the assay were 0.1 mM ADP and 0.5 mM PEP. 23 nL of compound were delivered by a pin tool and 1 uL of enzyme mix (final concentration of 0.1 nM) in assay buffer (4 degree Celsius) was added. Plates were incubated at room temperature for 1 hour. Two uL of detection mix (Kinase-Glo, Promega; at 4 degree Celsius protected from light) was added and luminescence read by a ViewLux (Perkin Elmer) at 1 second exposure/plate. Data were normalized to the uninhibited (column 3) and AC100 inhibition (no enzyme in column 2). To monitor activation, the first column contained a titration of the activator, NCGC00031955-03 (16-point 1:2 dilutions in duplicate starting at 57 uM) and the first 16 rows of column 4 contained 57 uM of NCGC00031955-03.
Note: nearly all actives have a fitted effect of over 60% in size.
Potency is the fitted concentration of half-maximal effect.
Throughout, for activity change, positive = activation: % of control where 0% means no effect.

Pyruvate kinase PKM (Homo sapiens), sequence (P14618 whole entry, looked up, canonical isoform): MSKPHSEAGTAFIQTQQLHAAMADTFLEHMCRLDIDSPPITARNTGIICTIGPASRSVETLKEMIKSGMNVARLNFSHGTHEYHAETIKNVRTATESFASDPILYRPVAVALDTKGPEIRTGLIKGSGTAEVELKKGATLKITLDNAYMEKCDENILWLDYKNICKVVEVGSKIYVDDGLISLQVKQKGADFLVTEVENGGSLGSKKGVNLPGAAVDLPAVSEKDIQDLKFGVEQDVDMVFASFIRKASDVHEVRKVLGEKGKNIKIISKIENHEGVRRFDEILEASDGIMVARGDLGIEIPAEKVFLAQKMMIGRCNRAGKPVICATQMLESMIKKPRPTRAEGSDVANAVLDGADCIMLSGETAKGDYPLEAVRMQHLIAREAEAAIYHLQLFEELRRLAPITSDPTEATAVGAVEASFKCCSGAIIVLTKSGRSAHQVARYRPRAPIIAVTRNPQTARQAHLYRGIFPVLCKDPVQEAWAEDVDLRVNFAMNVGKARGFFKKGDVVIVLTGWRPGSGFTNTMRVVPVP

| SMILES | activity change, positive = activation | Potency |
| --- | --- | --- |
| COc1ccc(Nc2c(-c3ccc(C)o3)nc3ccccn23)cc1 | 23.2% | – |
| Cc1ccc(NS(=O)(=O)c2ccc3c(c2)NC(=O)CO3)cc1C | – | 20.6 µM (active) |
| Cc1ccc(Nc2c(-c3ccc(C)s3)nc3ccccn23)cc1 | – | 14.6 µM (active) |
| O=S1(=O)N=C(Oc2cccc(-c3ccccc3)c2)c2ccccc21 | -2.19% | – |
| O=C1c2ccccc2C(=O)N1c1ncccc1O | 15.4% | – |
| O=S1(=O)N=C(Oc2ccccc2-c2ccccc2)c2ccccc21 | -14.7% | – |
| Cc1ccc2nc(-c3ccc(C)o3)c(Nc3ccc(Cl)cc3)n2c1 | 27.1% | – |
| O=C1CCc2cc(S(=O)(=O)Nc3ccc4c(c3)OCCO4)ccc2N1 | – | 20.6 µM (active) |
| Cc1ccc(NS(=O)(=O)c2ccc3c(c2)oc(=O)n3C)cc1C | – | 10.3 µM (active) |
| CC(=O)Nc1ccc(OC2=NS(=O)(=O)c3ccccc32)cc1 | -3.56% | – |
| O=C1c2ccccc2C(=O)N1Cc1ccncc1 | 1.39% | – |
| Cc1ccccc1NS(=O)(=O)c1ccc2c(c1)CCC(=O)N2 | – | 11.6 µM (active) |
| Nc1ccc(S(=O)(=O)N2CCN(S(=O)(=O)c3c(F)cccc3F)CC2)cc1 | – | 0.919 µM (active) |
| Cc1ccc2nc(-c3ccc(C)o3)c(Nc3ccc(F)cc3)n2c1 | 16% | – |
| Cc1ccc(NS(=O)(=O)c2ccc3c(c2)CC(=O)N3C)cc1C | – | 3.66 µM (active) |
| COc1cc(F)c(S(=O)(=O)N2CCCN(S(=O)(=O)c3cccc(NC(C)=O)c3)CC2)c(F)c1 | – | 2.91 µM (active) |
| Cc1ccc(C)c(O)c1 | 1.47% | – |
| Cc1ccccc1N(C)C1=N[S+](=O)([O-])c2ccccc21 | 1.26% | – |
| O=C1c2ccccc2C(=O)N1c1cccc(Cl)c1 | 6.37% | – |
| O=S1(=O)N=C(Oc2ccccc2)c2ccccc21 | 10.6% | – |

| SMILES | activity change, positive = activation | Potency |
| --- | --- | --- |
| COc1cc(F)c(S(=O)(=O)N2CCN(S(=O)(=O)c3ccco3)CC2)c(F)c1 | – | 0.183 µM (active) |
| O=C1c2ccccc2C(=O)N1c1ccc2ccccc2n1 | 3.11% | – |
| O=S1(=O)N=C(Oc2ccc(C(F)(F)F)cc2)c2ccccc21 | 5.27% | – |
| Cc1ccc(NS(=O)(=O)c2ccc3c(c2)N(C)CCO3)cc1C | – | 18.3 µM (active) |
| Cc1ccc(NS(=O)(=O)c2cc3c(cc2Br)NC(=O)CO3)cc1C | – | 18.3 µM (active) |
| O=C1c2ccccc2C(=O)N1c1cnc2ccccc2c1 | 5.74% | – |
| Cc1ccc2nc(-c3ccc(C)o3)c(Nc3ccc4c(c3)OCO4)n2c1 | 29.7% | – |
| COc1cccc(Cn2ncc3c4sc(S(C)=O)cc4n(C)c3c2=O)c1 (stereo not given) | – | 0.073 µM (active) |
| N#Cc1ccc(OC2=NS(=O)(=O)c3ccccc32)cc1 | 1.36% | – |
| O=C1c2ccccc2C(=O)N1Cc1cccnc1 | 2.16% | – |
| O=S1(=O)N=C(Oc2ccccc2C(F)(F)F)c2ccccc21 | 7.62% | – |
| Cc1ccc2nc(-c3ccco3)c(Nc3ccccc3)n2c1 | 8.77% | – |
| O=S1(=O)N=C(Oc2ccc(-c3ccccc3)cc2)c2ccccc21 | -3.1% | – |
| COc1ccc(-c2sc(N)nc2-c2ccccc2)cc1 | 18.3% | – |
| Cc1ccc(NS(=O)(=O)c2ccc(F)cc2)cc1C | – | 25.9 µM (active) |
| Cc1cc2c(s1)c1cnn(Cc3cc(F)ccc3F)c(=O)c1n2C | – | 1.12 µM (active) |
| O=C1c2ccccc2C(=O)N1Cc1ccccn1 | -5.16% | – |
| COc1ccc(N2C(=O)c3ccccc3C2=O)cc1 | 7.73% | – |
| O=S1(=O)N=C(Oc2cccc(C(F)(F)F)c2)c2ccccc21 | 7.06% | – |
| O=C1c2ccccc2C(=O)N1c1ccc(O)cc1 | 11.8% | – |
